Results reported in the supplement of paper PMC6555819.

Legend:
Test in all cases: PBM binding z-score (relative to random genomic background probes); higher = stronger binding; sequences stand for … in GC…GCGATTGACAGCGTAGAATGAAGG
[1] = tested on: FXR:RXRa (NR concentration 270 nM, RXRa partner concentration 90 nM)
Procedure, shortened: (§1)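 Binding buffer was PBS pH 7.4 with 2% milk, 0.02% Triton X-100, 1 mM DTT, 0.2 mg/mL BSA and 0.4 mg/ml salmon testes DNA. In it, ligand-free nuclear receptor dimers were incubated 1 h on custom Agilent 4×180K protein-binding microarrays carrying double-stranded probes. Antibodies against each partner (one per run) detected binding, and z-scores were calculated against random background probes after regression normalization of scanned fluorescence.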

[2] = tested on: LXRa:RXRa (NR concentration 270 nM, RXRa partner concentration 90 nM)
Procedure, shortened: as §1

[3] = tested on: LXRa homodimer (NR concentration 270 nM)
Procedure, shortened: as §1

[4] = tested on: LXRb:RXRa (NR concentration 270 nM, RXRa partner concentration 90 nM)
Procedure, shortened: as §1

[5] = tested on: LXRb homodimer (NR concentration 270 nM)
Procedure, shortened: as §1

[6] = tested on: PPARa:RXRa (NR concentration 270 nM, RXRa partner concentration 90 nM)
Procedure, shortened: as §1

[7] = tested on: PPARg:RXRa 270nM:90nM, anti-RXR (NR concentration 270 nM, RXRa partner concentration 90 nM)
Procedure, shortened: as §1

[8] = tested on: PPARg:RXRa 30nM:10nM, anti-RXR (NR concentration 30 nM, RXRa partner concentration 10 nM)
Procedure, shortened: as §1

[9] = tested on: PPARg:RXRa 90nM:30nM, anti-RXR (NR concentration 90 nM, RXRa partner concentration 30 nM)
Procedure, shortened: as §1

[10] = tested on: PPARg:RXRa DBDmut IVT, anti-RXR (DBD mutation: RXRa K156A/R161A, NR concentration 270 nM, RXRa partner concentration 90 nM)
Procedure, shortened: as §1

[11] = tested on: PPARg:RXRa IVT, anti-PPARg (NR concentration 270 nM, RXRa partner concentration 90 nM)
Procedure, shortened: as §1

[12] = tested on: PPARg DBDmut:RXRa IVT, anti-PPARg (DBD mutation: PPARg1 K132A/R137A, NR concentration 270 nM, RXRa partner concentration 90 nM)
Procedure, shortened: as §1

[13] = tested on: PPARg DBDmut IVT, anti-PPARg (DBD mutation: PPARg1 K132A/R137A, NR concentration 270 nM)
Procedure, shortened: as §1

[14] = tested on: PPARg homodimer (NR concentration 180 nM)
Procedure, shortened: as §1

[15] = tested on: PXR:RXRa (NR concentration 270 nM, RXRa partner concentration 90 nM)
Procedure, shortened: as §1

[16] = tested on: PXR homodimer (NR concentration 270 nM)
Procedure, shortened: as §1

[17] = tested on: RARa:RXR (NR concentration 270 nM, RXRa partner concentration 90 nM)
Procedure, shortened: as §1

[18] = tested on: RARa homodimer (NR concentration 270 nM)
Procedure, shortened: as §1

[19] = tested on: RARb:RXRa (NR concentration 270 nM, RXRa partner concentration 90 nM)
Procedure, shortened: as §1

Row | Sequence | PBM binding z-score [1] | PBM binding z-score [2] | PBM binding z-score [3] | PBM binding z-score [4] | PBM binding z-score [5] | PBM binding z-score [6] | PBM binding z-score [7] | PBM binding z-score [8] | PBM binding z-score [9] | PBM binding z-score [10] | PBM binding z-score [11] | PBM binding z-score [12] | PBM binding z-score [13] | PBM binding z-score [14] | PBM binding z-score [15] | PBM binding z-score [16] | PBM binding z-score [17] | PBM binding z-score [18] | PBM binding z-score [19]
1 | CCTTACGGGTCTAGGTTATAGCACGGGTGGTACG | -0.122 | -0.0116 | 0.0619 | -0.517 | -0.281 | 0.0671 | -0.00243 | -0.428 | -0.39 | -0.763 | 0.098 | -1.1 | -0.738 | -0.385 | -0.387 | -0.0571 | 0.0446 | -0.0691 | 0.467
2 | CCTTACGGGTCGCTGACAGGTTATAGCATTTGGA | 0.72 | 1.23 | -0.237 | 0.781 | -0.428 | 1.71 | 0.371 | -0.323 | -0.0613 | 0.346 | 0.0988 | -0.356 | -0.76 | 0.641 | 1 | -0.0348 | 1.68 | -0.0216 | 1.18
3 | CAAACTAGGTCACGAGGTCAAAGTCCGCTTCCCG | 7.24 | 6 | 5.08 | 5.41 | 1.09 | 6.85 | 8.27 | 7.29 | 8.74 | 8.56 | 9.04 | 2.5 | 3.48 | 3.45 | 6.15 | 3.42 | 6.91 | 1.34 | 5.48
4 | AATACAGGGTCACTAGGTCAGAGTAGGTACGAAT | 6.69 | 5.67 | 2.22 | 4.43 | 1.37 | 6.03 | 7.62 | 4.74 | 7.08 | 5.74 | 6.99 | 2.72 | 2.61 | 4.65 | 4.34 | 1.23 | 5.62 | 1.85 | 4.67
5 | CGTCCAACGTCAAGGTCAGTGAAAGAGACTCGAA | 1.22 | 1.12 | -0.198 | 1.28 | -0.439 | 2.04 | 0.216 | -0.429 | -0.211 | -0.074 | -0.0705 | -0.79 | -0.354 | 1.13 | 1.59 | 0.288 | 1.99 | 0.37 | 3.35
6 | CCTTACGGGTCACGGTTATAGCACGGGTGGTACG | 5.96 | 4.01 | 0.000447 | 3.23 | -0.179 | 5.56 | 5.89 | 2.69 | 4.69 | 3 | 4.79 | 0.0456 | -0.518 | 2.07 | 3.68 | -0.0861 | 4.84 | 0.629 | 4.37
7 | TCTTGTAGATCAAAGCTTAAGAAAGCCGAAGCCT | -0.314 | 0.0464 | -0.571 | -0.365 | -0.532 | 0.317 | 1.5 | 2.55 | 2.08 | 1.63 | 0.218 | -0.031 | -0.413 | -0.405 | -0.275 | -0.758 | -0.177 | -0.517 | -0.506
8 | CGAACTAGGTCAGAGCAGGACAGTGAAGGATGAT | 1.33 | 0.722 | -0.112 | 0.261 | -0.67 | 3.19 | 5.01 | 2.43 | 4.19 | 7.51 | 7.58 | 2.72 | 2.03 | 0.79 | 1.15 | -0.0767 | 1.54 | -0.158 | 2.94
9 | ACTCGGAGGACAGAGGTCAGAGCTACGCCAGTGA | 2.85 | 3.27 | 0.56 | 2.62 | -0.0333 | 3.83 | 4.96 | 2.62 | 4.8 | 0.205 | 2.43 | -0.153 | -0.704 | 1.89 | 3.17 | 0.328 | 3.9 | 0.568 | 3.57
10 | ATATGTAGGTTAGCTGGGGTCATTCCGACTAGGC | 4.03 | 5.97 | 3.23 | 4.79 | 1.3 | 5.14 | 5.12 | 2.35 | 4.36 | 6.8 | 5.93 | 1.65 | 0.994 | 3.16 | 6.18 | 3.73 | 5.3 | 0.761 | 2.99
11 | GATTCAGGGTCAGCTAGAGGCCAGAGTATGGAAA | 5.24 | 3.64 | -0.0707 | 3.25 | -0.355 | 5.13 | 4.14 | 1.13 | 3.05 | 1.78 | 3.04 | 0.184 | -0.207 | 2.1 | 3.77 | 0.432 | 4.59 | 0.68 | 4.5
12 | CAAACTAGGTCACGAAAGGTCAAAATCGAATGAC | 7.3 | 8.11 | 7.47 | 7.37 | 2.57 | 6.41 | 8.29 | 6.67 | 8.42 | 8.56 | 8.77 | 2.54 | 2.48 | 5.97 | 6.92 | 3.06 | 7.6 | 4.93 | 5.41
13 | AGAATGGGGTTAAGATCAGGGAAACAGAATACAT | 4.23 | 3.54 | 0.59 | 4.19 | 2.1 | 5.62 | 4.5 | 2.12 | 3.37 | 3.55 | 3.66 | 1.77 | 1.97 | 2.18 | 2.98 | 2.24 | 3.46 | 1.79 | 2.47
14 | ATATGTAGGTTAAGGGTCATGCAGGTTGGTTCGC | 4.83 | 4.77 | 2.17 | 4.13 | 1.3 | 6.71 | 10.2 | 10.9 | 11.9 | 7.69 | 7.88 | 4.88 | 2.56 | 5.05 | 5.37 | 2.16 | 6.47 | 2.37 | 3.73
15 | AGTAAAAGTTCACTAGGTAACGTAAGATTCAGCT | 4.14 | 4.44 | 3.1 | 2.6 | 1.17 | 4.32 | 5 | 2.09 | 4.23 | 2.43 | 4.33 | 0.938 | 1.34 | 2.48 | 3.04 | 2.08 | 2.39 | 1.61 | 4.39
